# Source: PubChem BioAssay AID602440 (Sanford-Burnham Center for Chemical Genomics, 2012)
# About 2,300 (0.64%) of roughly 360,000 compounds were called active. Rule as the data show it: active = inhibition mostly above about 40% (no sharp cut-off); inactive = mostly below about 27%. The sample as a whole holds a higher share of actives than the screen did.
# Biological target: Sentrin-specific protease 8 (Homo sapiens) (UniProt Q96LD8)
# Test: blockers of SENP8 deneddylase activity – biochemical, fluorescence, Nedd8 protein substrate, uHTS, primary screen (AID 602440)
# Details: recombinant SENP8, Nedd8 substrate fluorescence; at 20 µM; hits give high values
# Chain of Sentrin-specific protease 8 (Homo sapiens) (Q96LD8 whole entry, looked up): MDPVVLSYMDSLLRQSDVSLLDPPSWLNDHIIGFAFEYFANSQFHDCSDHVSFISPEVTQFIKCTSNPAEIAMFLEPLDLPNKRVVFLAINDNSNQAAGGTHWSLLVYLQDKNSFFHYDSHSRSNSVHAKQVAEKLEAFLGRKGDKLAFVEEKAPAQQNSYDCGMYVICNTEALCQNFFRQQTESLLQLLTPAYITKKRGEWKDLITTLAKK
row,Structure (SMILES),inhibition
1,C/C(=N\NC(=O)CCn1nc(C)cc1C)C(C)(C)C,13.5% (inactive)
2,Cc1cc(N2C(=O)C(=O)/C(=C(/O)c3ccc(Cl)cc3)C2c2cccc(Br)c2)no1 (stereo not drawn),-138% (inactive)
3,N#CC1(C#N)C(C(=O)C23CC4CC(CC(C4)C2)C3)C12CCOCC2 (stereo not drawn),2.5% (inactive)
4,O=C1CCCC(O)=C1N=Nc1ccc2ncsc2c1,7.1% (inactive)
5,CC(=O)NC(CC(=O)Nc1nccs1)c1ccccc1 (stereo not drawn),20.4% (inactive)
6,Cc1ccccc1NCC(=O)N/N=C\c1ccc([N+](=O)[O-])s1,45.1% (active)
7,CSCC[C@H](NC(=O)CCCn1nnc2ccccc2c1=O)C(=O)O,38.5% (inactive)
8,Cc1cc(O)c(NC(=O)c2ccc(C)c([N+](=O)[O-])c2)cc1C,3.9% (inactive)
9,CN=C(Nc1cccc(S(=O)(=O)N2CCOCC2)c1)c1ccccc1,9.5% (inactive)
10,COc1ccc(CCNC(=O)COC(=O)C2CC2C)cc1 (stereo not drawn),9.7% (inactive)
11,CCOC(=O)c1cc(NC(=O)SCC(=O)O)c(C)nc1C,-84.4% (inactive)
12,CCN1C(=O)[C@@H]2[C@@H](c3ccc(-c4ccccc4)cc3)N3CCCC[C@@]3(C(=O)OC)[C@@H]2C1=O,3.1% (inactive)
13,CC(=O)Nc1ccc(S(=O)(=O)N2CCC(NC(=O)c3ccccc3)CC2)cc1,9% (inactive)
14,CC1(C)CC(=O)C(N=Nc2ccc(S(=O)(=O)N3CCCCCC3)cc2)=C(O)C1,41% (active)
15,COc1ccc(N(CC(=O)Nc2ccc(C)cc2C)S(=O)(=O)c2ccccc2[N+](=O)[O-])c(OC)c1,10.2% (inactive)
16,Cn1c2c(c(=O)n(C)c1=O)C(c1cccc([N+](=O)[O-])c1)Nc1ccccc1O2 (stereo not drawn),22.9% (inactive)
17,CCc1ccccc1NC(=O)NCCN1CCCCC1,12.7% (inactive)
18,COC(=O)[C@]12CCCCC=C1N(CCC1=CCCCC1)C(=O)[C@H](CC(=O)NCC1CCCCC1)C2,10.5% (inactive)
19,COc1ccc(S(=O)(=O)N/N=C\c2ccc(OC)c(COc3ccc(C)cc3[N+](=O)[O-])c2)cc1,10.6% (inactive)
20,O=C1CCCC(O)=C1N=Nc1ccc(S(=O)(=O)N2CCOCC2)cc1,43.2% (active)
21,Cc1cc2c(cc1C)N(C(=O)CN1C(=O)c3ccccc3C1=O)C(C)(C)c1ssc(=S)c1-2,41.6% (active)
22,CCOc1ccc(C(=O)CCN2CCOCC2)cc1,5.4% (inactive)

row,Structure (SMILES),inhibition
1,O=C1CC(Cc2ccc(Cl)cc2)C(=O)N1c1cc(Cl)ccn1 (stereo not drawn),9.6% (inactive)
2,CCCc1c(-c2ccccc2F)ncn1Cc1ccccc1OC,2.7% (inactive)
3,CC(C(=O)Nc1ccccc1-c1ccccc1)N1CCOCC1 (stereo not drawn),3.7% (inactive)
4,CN(C(=O)COC(=O)CNC(=O)C12CC3CC(CC(C3)C1)C2)c1ccccc1,2% (inactive)
5,CCC(C)CN1CCC(CO)(Cc2ccccc2Cl)CC1 (stereo not drawn),1.5% (inactive)
6,CONC(=O)c1cc(OCC(F)(F)F)ccc1OCC(F)(F)F,21.1% (inactive)
7,CC(=O)N1CCN(S(=O)(=O)c2cccc(C(=O)NC3CCC(C)CC3)c2)CC1 (stereo not drawn),43.9% (active)
8,CCN(CC)CCN(C)C(c1ccnc2ccccc12)c1nnnn1-c1ccc2c(c1)OCCO2 (stereo not drawn),7.5% (inactive)
9,Cc1ccccc1CN1CCN(C(=O)c2cccc(F)c2)CC1,17.2% (inactive)
10,CCCCN(CC(=O)NC(C)(C)C)C(=O)C(=O)Nc1ccc2c(c1)OCCO2,17% (inactive)
11,O=C(c1cccc(F)c1)N1CCC(O)(c2cccnc2)CC1,18.5% (inactive)
12,CN(CCc1ccccn1)C(=O)CCC1CCCN(Cc2ccccc2OC(F)F)C1 (stereo not drawn),29.2% (inactive)
13,CCOC(=O)C1CCCN(C(=O)c2ccc(N(C)C)cc2)CC1 (stereo not drawn),18.8% (inactive)
14,C=CCOc1ccc(C(=O)Nc2ccccc2C(=O)N2CCCC2)cc1,0.4% (inactive)
15,CC1CCCC(N2CCN(C(=O)c3ccc(F)cc3)CC2)C1 (stereo not drawn),7.2% (inactive)
16,CC(=O)c1c(N2CCOCC2)nc(=S)n(-c2cc(C)ccc2C)c1C,9.8% (inactive)
17,Cc1ccc(NC(=S)N(CCN(C)C)Cc2cccs2)cc1C,19.3% (inactive)
18,COC(=O)C1=C(C(=O)OC)C(c2cc([N+](=O)[O-])ccc2O)c2sc(=O)[nH]c2S1 (stereo not drawn),38.8% (inactive)
19,COc1cccc(CCNC(=O)COc2cccc3c2OC(C)(C)C3)c1,20.6% (inactive)
20,CCCCNS(=O)(=O)CCNCc1ccccc1OC,5.2% (inactive)
21,CCN(CC)C(=O)CC1(c2ccccc2OC)CCOC(C(C)C)C1 (stereo not drawn),4% (inactive)
22,CC[n+]1cc(C)ccc1/C=C/c1ccc(N(C)C)cc1,18.1% (inactive)

row,Structure (SMILES),inhibition
1,CCn1c(CNC(=O)c2cc(OC)c(OC)c(OC)c2)cc2cc(C)ccc21,-19.2% (inactive)
2,CC(C)Cc1nnc(NC(=O)CCNC(=O)c2ccccc2Cl)s1,8.4% (inactive)
3,CC(C)c1cc(Cn2c3ccccc3c(=O)n2C(C)Cn2cc(C3CC3)nn2)on1 (stereo not drawn),-395% (inactive)
4,CN(CC(=O)NNC(=O)CNC(=O)c1ccccc1Cl)S(=O)(=O)c1ccc(Cl)cc1,10.1% (inactive)
5,O=C(Nc1ccc(C(=O)O)c(O)c1)c1ccccc1,43.3% (active)
6,CCC(C)[C@H](NC(=O)N1c2ccccc2NC(=O)[C@@H]1C(C)C)C(=O)N[C@@H](Cc1ccccc1)C(=O)O (stereo partly drawn),53.4% (active)
7,COc1ccc(-c2[nH][nH]c(=O)c2NC(=O)c2ccc([N+](=O)[O-])cc2)cc1,60.2% (active)
8,CCOC(=O)c1ccc(COC(=O)CCc2nc(-c3ccccc3)c(-c3ccccc3)o2)cc1,-13.2% (inactive)
9,CCN(C(=O)CSc1ncnc2sccc12)c1c(N)n(Cc2ccccc2)c(=O)[nH]c1=O,-25% (inactive)
10,CN1CCc2ccccc2C1Cc1ccccc1NC(=O)c1sc2ccccc2c1Cl (stereo not drawn),53.8% (active)
11,CCN(CC)S(=O)(=O)c1ccc(N2CCOCC2)c(NC(=O)C2CSC3(C)CCC(=O)N23)c1 (stereo not drawn),-11.2% (inactive)
12,CC1CCN(c2ccc([N+](=O)[O-])c(SCCO)c2)CC1,40.3% (active)
13,COc1ccc(Cc2nnc(SCC(=O)c3cccc([N+](=O)[O-])c3)n2C)cc1,10.4% (inactive)
14,C[C@H]1CN([C@@H](C)CO)C(=O)CCCn2cc(nn2)CO[C@@H]1CN(C)S(=O)(=O)c1ccc(-c2ccccc2)cc1,12.7% (inactive)
15,C[C@H]1CN([C@@H](C)CO)C(=O)CCCn2cc(nn2)CO[C@@H]1CN(C)S(=O)(=O)c1ccc(-n2cccn2)cc1,8.3% (inactive)
16,CCOC(=O)/C(=N\Nc1ccccc1[N+](=O)[O-])c1csc(Nc2ccccc2)n1,52.3% (active)
17,CCN(C(=O)COc1cccnc1[N+](=O)[O-])C1CCS(=O)(=O)C1 (stereo not drawn),11.8% (inactive)
18,Cc1ccc(C(=O)N/C(=C/c2ccc(-c3cccc([N+](=O)[O-])c3)o2)C(=O)NCCCN(C)C)cc1,51.7% (active)
19,O=C(c1ccccc1)N1CCN(c2ccc([N+](=O)[O-])c(NCc3ccco3)c2)CC1,41.8% (active)
20,O=C(CSc1nnnn1C1CCCC1)Nc1ccc2c(c1)OCCO2,7% (inactive)
21,COc1ccc(C2=NOC(C(=O)NCc3ccco3)C2)cc1OC (stereo not drawn),7.1% (inactive)
22,Cc1ccc(S(=O)(=O)N2[C@@H](c3cccc4ccccc34)C(C(=O)O)=C[C@H]2C(C)(C)C)cc1,1.1% (inactive)

row,Structure (SMILES),inhibition
1,O=C1Nc2ccc([N+](=O)[O-])cc2C1=Nc1cccc(CO)c1,65.6% (active)
2,Cc1ccccc1N1CCN(S(=O)(=O)c2ccc3ccccc3c2)CC1,12.3% (inactive)
3,Cn1c2ccccc2n2c(=O)c(=O)n(CC(=O)c3ccc(F)cc3)nc12,-7.8% (inactive)
4,OCc1n[nH]c(CO)n1,6.5% (inactive)
5,CCN1C(=O)[C@H]2[C@@H](c3ccc(C(F)(F)F)cc3)N[C@]3(CCCN(Cc4ccc(Br)cc4)C3=O)[C@H]2C1=O,3.9% (inactive)
6,C[C@@H](O)c1nc2ccccc2n1N,19% (inactive)
7,CCN(CC)C(=O)CSc1nc2ccccc2n1CC(=O)N1CCN(c2ccccc2OC)CC1,33.5% (inactive)
8,Cn1c(=O)[nH]c(=O)c2c1nc(CN(Cc1ccccc1)Cc1ccccc1)n2CCN1CCOCC1,17.1% (inactive)
9,O=C(COc1ccccc1)N1CCc2ccccc2C1,42.5% (active)
10,CCC(C)(C)NC(=O)C(c1ccc(O)cc1)N(Cc1ccco1)C(=O)CCC(=O)Nc1ccccn1 (stereo not drawn),-20.6% (inactive)
11,CCOC(=O)N1CCC(Nc2c(NCCCN3CCN(CC)CC3)c(=O)c2=O)CC1,20.5% (inactive)
12,Cc1cc(NC(=O)COC(=O)COc2ccc(Cl)cc2C)c([N+](=O)[O-])cc1C,7.4% (inactive)
13,CN1/C(=c2/s/c(=C3/C(=O)N(c4ccccc4)NC3=Nc3ccccc3)n(C)c2=O)C(C)(C)c2ccccc21,54.8% (active)
14,CCCCNC(=O)C(C)N(CCN(C)C)C(=O)CCCN1C(=O)NC(c2ccc(Cl)cc2)C(C(=O)OCc2ccccc2)=C1C (stereo not drawn),12.8% (inactive)
15,C/C(=N\Nc1ccccc1)c1cccs1,-20.5% (inactive)
16,CC(=O)N1C(=O)/C(=C2\SC(=S)N(NC(=O)c3ccc(O)cc3)C2=O)c2ccccc21,53.5% (active)
17,COc1ccc(-c2[nH]ncc2CN(C)Cc2cc(C)[nH]n2)c(F)c1,8.6% (inactive)
18,N#Cc1cccc(NC(=O)CN2CCCCCC2)c1,7.3% (inactive)
19,CSc1ncc(C(=O)NCCCc2ccccc2)c(C)n1,-24.7% (inactive)
20,Cc1ccc(N2C(=O)CN=C2Nc2nc(C)cc(C)n2)cc1,31.7% (inactive)
21,CC1(C)Cc2cccc(OCC(=O)Nc3nccs3)c2O1,42.4% (active)
22,COc1ccc(-c2c(C)nn3c(N4CCC(C(=O)N5CCCCC5)CC4)cc(C)nc23)cc1OC,-21.1% (inactive)
